Most compounds without a hit are left out; they make up all but 15% or so of the library.
SARS PLpro yeast: blocks SARS-CoV papain-like protease in a yeast assay; Potency, µM (top dose mostly 32.9 µM), most hits filed as activators; hit rate 0.19% among 330,000; S. cerevisiae expressing SARS-CoV PLpro, growth rescue; calls by dose curve; further: nearly all actives have a fitted effect of over 55% in size
Pf growth 96h: P. falciparum growth inhibition at 96 hour, primary screen for plastid delayed-death inhibitors | P. falciparum luciferase reporter growth, 96 h | AID 504834 | hit rate 6.9% among 320,000 | Potency, µM (highest dose often 28.7 µM), usual class: inhibitors
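P. falciparum expressing integrated firefly luciferase, in erythrocytes at 2% hematocrit, 0.05% parasitemia, incubated with compounds 96 h at 37 C, 5% CO2. Growth inhibition read as loss of luminescence; two-generation exposure targets delayed-death apicoplast inhibitors.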
Sm TGR block: blocks Schistosoma mansoni thioredoxin glutathione reductase. Q962Y6. purified TGR, DTNB reduction, TNB absorbance 405 nm. Potency, µM (top dose mostly 114 µM), most hits filed as inhibitors. hit rate 3% among 360,000; further: nearly all actives have a fitted effect of over 60% in size
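Kinetic colorimetric format: TGR-catalysed, NADPH-driven DTNB reduction monitored via TNB absorbance. Enzyme dispensed at 20 nM; compound exposure 15 min at room temperature before reaction start.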
HCV inh: inhibitors of hepatitis C virus infection | Huh7.5.1 HCVcc-Cre infection, luciferase reporter, 44 h | Potency, µM (top dose mostly 41.8 µM), usual class: inhibitors | hit rate 3.4% among 340,000
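Antiviral activity was scored by luciferase reporter output from cells infected with HCVcc-Cre (~0.5 moi) in presence of compound, 44 h infection period, cells seeded 1,000/well 4 h prior.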
Pf growth 48h: P. falciparum growth inhibition at 48 hours (one generation); P. falciparum luciferase growth in erythrocytes, 48 h; hit rate 5.9% among 310,000; Potency, µM (doses to about 28.7 µM), actives largely listed as inhibitors; AID 504832
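Firefly luciferase activity from engineered P. falciparum reports growth; inhibitors lower the luminescent signal. Cultures contained 2% hematocrit erythrocytes at 0.1% final parasitemia.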
HCMV inh: inhibitors of human cytomegalovirus. HFF cells, HCMV-luciferase reporter, 72 h; hits give low values. activity change, negative = inhibition, % at 57.5 µM. hit rate 4.5% among 410,000. AID 1259415; in the data active means activity change below about -60%; inconclusive means no clear call, values can overlap the other calls; inactive means above about -39%
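Screen run at 2 compound doses on HFFs infected with reporter HCMV, MOI 1 PFU/cell. Luciferase activity from cell lysates at 72 h post infection gave inhibition relative to buffer-only and Salinomycin wells.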
Hits are given with their value; n = inactive; u = inconclusive; x = not tested or not shown; [ ] = dose if it differs, or a comment. Unless noted, the call rests on the fitted dose curve; in most records, active means well fitted curve in the direction sought with a large enough effect; inconclusive means small, poorly fitted or top-dose-only effect, or another doubt; inactive means no such curve, though single readings can be large; an effect the other way counts as inactive or inconclusive.

SMILES	SARS PLpro yeast	Pf growth 96h	Sm TGR block	HCV inh	Pf growth 48h	HCMV inh
Cc1cc(C(=O)NC2CCCc3c2cnn3-c2ccc(C)c(C)c2)n(C)n1 (centres undefined)	n	u	n	8.91µM	u	-99.4
COc1ccccc1N1CCN(C(=O)CSc2nc(-c3ccco3)cc(C(F)(F)F)n2)CC1	n	n	35µM	u	u	n
COC(=O)c1c(-c2ccccc2)noc1C	n	n	n	n	n	-76
CCOC(=O)c1ccc(N2C(=O)c3n[nH]c(C)c3C2c2ccco2)cc1 (centres undefined)	n	n[5.75 µM]	n	n	n	n
CNS(=O)(=O)c1ccc2nc(NC(=O)c3ccc(N4C(=O)CCC4=O)cc3)sc2c1	n	3.7µM	n	n	u	n
COc1cc(Cl)c(S(=O)(=O)NCCc2c(C)[nH]c3c(C)cccc23)cc1Cl	x	x	n	x	x	n
CCCNC(C)C(=O)Nc1ccccc1C (centres undefined)	n	x	n	n	x	n
COC(=O)C1=C(C(=O)OC)[C@@H]2N(C)c3ccccc3[C@@]23C[C@@H](C(=O)OC)N(C(=O)CC(C)C)C3=N1	n	u	n	n	u	n
Cc1cccc(NC(=S)NC(=O)/C=C/c2ccco2)c1	n	n	x	n	n	n
COc1ccc(-c2noc(CCC(=O)NCCN(C)Cc3ccccc3)n2)cc1	x	n	89µM	n	n	n
C#CC1CCCCC1NC(=O)Nc1cnccc1C(F)(F)F (centres undefined)	n	n	n	n	n	n
Cc1cc(C)c2c(=O)cc(C(=O)Nc3ccc(S(=O)(=O)N(C)Cc4ccccc4)cc3)oc2c1	x	x	n	x	x	n
CCCOc1nc(N)c(C#N)c(-c2ccccc2F)c1C#N	n	n	n	35µM	n	n
COc1ccc(N2CCN(C(=O)c3ccc4c(=O)n(CCc5ccc(OC)c(OC)c5)c(=O)[nH]c4c3)CC2)cc1	n	n	n	11µM	u	n
CN(Cc1ccc(Cl)cc1Cl)C(=O)c1cccc(S(=O)(=O)NCc2ccccc2)c1	x	x	x	n	x	n
COc1ccc(N(CC(=O)Nc2ccc(Cc3ccncc3)cc2)S(=O)(=O)c2ccccc2)cc1	n	n	n	u	13µM	n
COc1cc(N=Nc2ccc(C)cc2S(N)(=O)=O)c(C)cc1N	x	x	x	25µM	x	n
Oc1ccc2ccccc2c1/C=N/Nc1ccccc1	n	u	50µM	n	n	n
Cc1c(C(=O)OCCOc2ccccc2)[nH]c2c1C(=O)CCC2	n	n	n	13µM	x	-79
O=C(Nc1ccccc1C(F)(F)F)c1cc2nc(-c3ccccc3)cc(-c3ccccc3)n2n1	x	x	u	x	x	n
CC(C)CN(C(=O)CN1CCN(c2ccc(F)cc2)CC1)c1c(N)n(CC(C)C)c(=O)[nH]c1=O	n	n	n	n	n	n
COc1ccc(-c2c(C)nn3c(-c4ccccc4)cc(C)nc23)cc1	n	u	n	11µM	n	n
COC(=O)C1=C(C)N(Cc2ccccc2)C(=NCCCCO)N[C@H]1CCc1ccccc1	n	3.7µM	n	n	u	n
CN1CCc2c(C#N)c(N3CCOCC3)nc(NCC3CCCO3)c2C1 (centres undefined)	n	u	n	n	u	n
COc1cc(OC)c2c(-c3ccccc3)cc(=O)oc2c1C(CCN1CCCC(C)C1)c1ccc2c(c1)OCO2 (centres undefined)	n	u	n	n	12µM	n
N#Cc1cccc(NC(=O)CCc2ccc(S(=O)(=O)N3CCOCC3)cc2)c1	n	x	x	n	x	n
Cc1cc(=O)oc2cc(OCC(=O)N/N=C/c3ccccc3O)ccc12	n	9.3µM	n	n	n	n
Cc1ccc2ncc(C(=O)c3ccc(C)c(C)c3)c(S(=O)(=O)c3ccccc3)c2c1	x	x	n	x	x	-92.2
CCCCOc1ccc(OCCCN2CCOCC2)cc1	n	n	n	n	n	n
CCN(CC)CC(=O)Nc1cccc2c1C(=O)c1ccccc1C2=O	n	n	n	n	n	n
